Reference: PubChem BioAssay (EPA / NIEHS)
Results filed as inconclusive are left out. Activity calls are given as the source filed them. The calls were made as follows, unless noted: active = hit-call score of the fitted dose curve at least 0.9, where 1 is the maximum; inactive = score below 0.9.

Experiments:
[1] = target: Oxysterols receptor LXR-alpha (Homo sapiens) (UniProt Q13133); test: ATG_LXRa_TRANS: Attagene TRANS-FACTORIAL HepG2 Assay for human Liver X Receptor alpha (LXRa) (AID 2282980; active = hit-call score of the fitted dose curve at least 0.9, where 1 is the maximum); conditions: HepG2 Attagene TRANS reporter, LXRa transactivation
Outline: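 Transient HepG2 transfectants, 24 h dosing, RT-PCR/CE mRNA reporter quantitation; gain-of-signal vs DMSO.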

[2] = target: Oxysterols receptor LXR-beta (Homo sapiens) (UniProt P55055); test: ATG_LXRb_TRANS: Attagene TRANS-FACTORIAL HepG2 Assay for human Liver X Receptor beta (LXRb) (AID 2282981; active = hit-call score of the fitted dose curve at least 0.9, where 1 is the maximum); conditions: HepG2 Attagene TRANS GAL4-LXRb reporter, mRNA
Outline: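 Transient transfection HepG2 (multiplexed RTUs, GAL4-UAS); NR-Gal4 chimera; 24 h exposure; RNA → RT-PCR → 6-FAM primer extension → HpaI → CE; increase vs DMSO.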

[3] = target: Nuclear receptor subfamily 4 group A member 2 (Homo sapiens) (UniProt P43354); test: ATG_NURR1_TRANS: Attagene TRANS-FACTORIAL HepG2 Assay for human Nuclear Receptor Related Protein 1 (NURR1) (AID 2282985; active = hit-call score of the fitted dose curve at least 0.9, where 1 is the maximum); conditions: HepG2 Attagene TRANS reporter, mRNA readout
Outline: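 Transient transfection of HepG2, human liver cells, with multiple GAL4-UAS reporter transcription units. Cells dosed 24 h, RNA isolated, reverse-transcribed, PCR-amplified, FAM-labelled, HpaI-digested, sized by capillary electrophoresis. DMSO served as negative control.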

[4] = target: Transcriptional activator Myb (Homo sapiens) (UniProt P10242); test: ATG_Myb_CIS: Attagene CIS-FACTORIAL HepG2 Assay for human Myeloblastosis (Myb) Proto-Oncogene Transcription Factor (AID 2282986); conditions: HepG2 Attagene CIS-FACTORIAL Myb reporter transcription; actives raise or lower the signal
Outline: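 HepG2, transient MRTU transfection (cis-element promoters, endogenous TF activity), 24 h compound exposure. Readout: reporter mRNA via RT-PCR, 6-FAM labeling, HpaI digest, capillary electrophoresis. Gain/loss fit vs DMSO.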

[5] = target: Nuclear respiratory factor 1 (Homo sapiens) (UniProt Q16656); test: ATG_NRF1_CIS: Attagene CIS-FACTORIAL HepG2 Assay for human Nuclear Respiratory Factor 1 (NRF1) Orphan Gene (AID 2282987); conditions: HepG2 NRF1 cis-element reporter, Attagene multiplex; actives raise or lower the signal
Outline: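 Endogenous NRF1-driven reporter transcription measured in transiently transfected human HepG2 liver cells. Readout: reporter mRNA by RT-PCR and capillary electrophoresis with fluorescence detection, 24 h post-dosing. Gain or loss of signal fitted relative to DMSO baseline.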

[6] = ATG_NFI_CIS: Attagene CIS-FACTORIAL HepG2 Assay for human Nuclear Factor I (NFI) (AID 2282989); conditions: HepG2 cis-regulatory reporter, NFI response element transcription; actives raise or lower the signal
Outline: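 Endogenous TF activity in HepG2 cells transiently transfected with cis-element-driven multiplexed reporter units, read 24 h after dosing. Reporter mRNA quantified by RT-PCR, 6-FAM labelling, HpaI digestion and capillary electrophoresis; bidirectional fit versus DMSO.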

[7] = target: Myc proto-oncogene protein (Homo sapiens) (UniProt P01106); test: ATG_Myc_CIS: Attagene CIS-FACTORIAL HepG2 Assay for human Myelocytomatosis (Myc) Proto-Oncogene Transcription Factor (AID 2282990); conditions: HepG2, Attagene cis-reporter transcription factor activity; actives raise or lower the signal
Outline: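 HepG2, transient MRTU transfection (cis promoters, endogenous TFs); 24 h dosing; TriZol RNA → oligo(dT) RT → PCR → 6-FAM primer extension → HpaI cut → CE. Bidirectional fit vs DMSO.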

[8] = ATG_NF_kB_CIS: Attagene CIS-FACTORIAL HepG2 Assay for human Nuclear Factor Kappa B (NF-kB) (AID 2282991); conditions: HepG2 Attagene cis-factorial NF-kB reporter mRNA; actives raise or lower the signal
Outline: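 Read-out: reporter transcript levels quantified by RT-PCR plus capillary electrophoresis of 6-FAM-labelled, HpaI-cut fragments. Transfected HepG2 cells, 24 h compound exposure, endogenous NF-kB-driven cis element; gain or loss scored versus DMSO.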

[9] = ATG_NRF2_ARE_CIS: Attagene CIS-FACTORIAL HepG2 Assay for human Nuclear Factor Erythroid 2 Related Factor 2 (NFR2) response to Antioxidant Response Elements (ARE) (AID 2282992); conditions: HepG2 Attagene ARE/NRF2 reporter, transcription factor activity; actives raise or lower the signal
Outline: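 Multiplexed reporter mRNA profiling in HepG2 after a 24 h chemical exposure. Curves fitted in both directions relative to DMSO negative control.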

[10] = ATG_Oct_MLP_CIS: Attagene CIS-FACTORIAL HepG2 Assay for human Octamer-Binding Transcription Factor (Oct) (AID 2282993); conditions: HepG2 Attagene cis-factorial Oct reporter, mRNA; actives raise or lower the signal
Outline: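 HepG2 cells transiently transfected with cis-element-driven reporter transcription units (endogenous TF activity); 24 h compound exposure. Reporter mRNA quantified by RT-PCR, 6-FAM labelling, HpaI digestion and capillary electrophoresis; bidirectional fit versus DMSO baseline.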

[11] = ATG_M_32_TRANS: Attagene TRANS-FACTORIAL HepG2 Assay for M32 Transcription Factor (Internal Marker) (AID 2282984; active = hit-call score of the fitted dose curve at least 0.9, where 1 is the maximum;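 also: transcript level of a background control reporter unit measured by RT-PCR and capillary electrophoresis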); conditions: HepG2 Attagene TRANS M32 internal marker reporter
Outline: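 Measures reporter mRNA induction in human HepG2 liver cells after 24 h chemical treatment. Transcripts from transiently transfected GAL4-UAS reporter units are amplified, fluorescently labelled and sized by capillary electrophoresis; gain of signal relative to DMSO.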

[12] = target: Cellular tumor antigen p53 (Homo sapiens) (UniProt P04637); test: ATG_p53_CIS: Attagene CIS-FACTORIAL HepG2 Assay for human p53 Transcription Factor (AID 2282994); conditions: HepG2 p53 cis-element reporter, Attagene mRNA; actives raise or lower the signal
Outline: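 Multiplexed reporter mRNA assay in human HepG2 liver cells; cis-regulated units report endogenous factor activity. Values come from bidirectional curve fitting against DMSO negative control after 24 h treatment.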

[13] = ATG_M_06_TRANS: Attagene TRANS-FACTORIAL HepG2 Assay for M06 Transcription Factor (Internal Marker) (AID 2282983; active = hit-call score of the fitted dose curve at least 0.9, where 1 is the maximum); conditions: HepG2 Attagene TRANS M06 internal marker reporter
Outline: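 Measured by capillary electrophoresis of fluorescently labelled RT-PCR products, this endpoint reflects reporter mRNA in HepG2 cells harbouring exogenous NR-GAL4 reporter constructs after 24 h exposure, with DMSO as baseline.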

[14] = target: Hepatocyte nuclear factor 4-alpha (Homo sapiens) (UniProt P41235); test: ATG_HNF4a_TRANS: Attagene TRANS-FACTORIAL HepG2 Assay for human Hepatocyte Nuclear Factor 4 alpha (HNF4a) (AID 2282982; active = hit-call score of the fitted dose curve at least 0.9, where 1 is the maximum); conditions: HepG2 HNF4a transactivation reporter, mRNA readout
Outline: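 Readout is fluorescent reporter-transcript fragments resolved by capillary electrophoresis after RT-PCR from HepG2 cells dosed for 24 h. Cells carried transfected GAL4-UAS reporter constructs measuring exogenous NR-GAL4 chimera activity; DMSO served as baseline.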

[15] = BSK_3C_TissueFactor: BioMAP Diversity Plus: 3C Assay for Tissue Factor Biomarker Activity (AID 2282997); conditions: BioMAP 3C HUVEC, tissue factor biomarker readout; actives raise or lower the signal
Outline: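 Values derive from bidirectional curve fitting against DMSO of Tissue Factor ELISA signals, taken 24 h after dosing primary human umbilical vein endothelial cells.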

[16] = BSK_3C_uPAR: BioMAP Diversity Plus: 3C Assay for Urokinase-type plasminogen activator receptor (uPAR) Biomarker Activity (AID 2282998); conditions: BioMAP 3C HUVEC, uPAR biomarker ELISA; actives raise or lower the signal
Outline: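 Primary human umbilical vein endothelial cells, 3C system; surface uPAR measured by ELISA 24 h after dosing. Cytotoxicity via SRB total protein in parallel cultures; bidirectional fit against DMSO.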

[17] = BSK_3C_VCAM1: BioMAP Diversity Plus: 3C Assay for Vascular cell adhesion molecule 1 (VCAM1) Biomarker Activity (AID 2282999); conditions: BioMAP 3C HUVEC, VCAM1 ELISA, cytokine-stimulated; actives raise or lower the signal
Outline: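 Endothelial cells from human umbilical vein are treated with test chemical. At 24 h, VCAM-1 is measured by ELISA, and responses in either direction are fitted relative to DMSO.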

Chain of Cellular tumor antigen p53 (Homo sapiens) (P04637 whole entry, looked up): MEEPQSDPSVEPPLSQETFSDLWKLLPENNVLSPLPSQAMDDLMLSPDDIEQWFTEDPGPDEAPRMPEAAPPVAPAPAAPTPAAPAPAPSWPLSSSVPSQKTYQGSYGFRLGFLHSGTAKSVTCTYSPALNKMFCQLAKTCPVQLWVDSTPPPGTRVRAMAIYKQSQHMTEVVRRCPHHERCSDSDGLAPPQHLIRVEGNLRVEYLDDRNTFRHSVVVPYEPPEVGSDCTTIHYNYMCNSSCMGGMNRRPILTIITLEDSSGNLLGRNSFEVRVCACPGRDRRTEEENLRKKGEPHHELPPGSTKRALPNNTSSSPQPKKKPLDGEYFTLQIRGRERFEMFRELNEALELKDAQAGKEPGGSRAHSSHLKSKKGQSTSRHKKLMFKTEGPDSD
Chain of Hepatocyte nuclear factor 4-alpha (Homo sapiens) (P41235 whole entry, looked up, the tested form may be a part): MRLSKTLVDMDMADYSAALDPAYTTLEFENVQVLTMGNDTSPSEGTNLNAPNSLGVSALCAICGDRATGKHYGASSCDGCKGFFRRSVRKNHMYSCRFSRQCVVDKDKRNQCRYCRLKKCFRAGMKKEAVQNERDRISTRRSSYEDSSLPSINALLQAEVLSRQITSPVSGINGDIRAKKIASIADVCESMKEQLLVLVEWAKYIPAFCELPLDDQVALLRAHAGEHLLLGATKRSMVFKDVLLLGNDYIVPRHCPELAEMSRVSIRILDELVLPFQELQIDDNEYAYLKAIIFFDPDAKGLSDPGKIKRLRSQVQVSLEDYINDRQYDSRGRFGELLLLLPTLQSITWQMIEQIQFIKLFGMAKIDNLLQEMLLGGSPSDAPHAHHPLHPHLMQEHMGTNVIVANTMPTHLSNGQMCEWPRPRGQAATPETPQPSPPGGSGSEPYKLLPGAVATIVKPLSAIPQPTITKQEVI
Chain of Nuclear receptor subfamily 4 group A member 2 (Homo sapiens) (P43354 whole entry, looked up, the tested form may be a part): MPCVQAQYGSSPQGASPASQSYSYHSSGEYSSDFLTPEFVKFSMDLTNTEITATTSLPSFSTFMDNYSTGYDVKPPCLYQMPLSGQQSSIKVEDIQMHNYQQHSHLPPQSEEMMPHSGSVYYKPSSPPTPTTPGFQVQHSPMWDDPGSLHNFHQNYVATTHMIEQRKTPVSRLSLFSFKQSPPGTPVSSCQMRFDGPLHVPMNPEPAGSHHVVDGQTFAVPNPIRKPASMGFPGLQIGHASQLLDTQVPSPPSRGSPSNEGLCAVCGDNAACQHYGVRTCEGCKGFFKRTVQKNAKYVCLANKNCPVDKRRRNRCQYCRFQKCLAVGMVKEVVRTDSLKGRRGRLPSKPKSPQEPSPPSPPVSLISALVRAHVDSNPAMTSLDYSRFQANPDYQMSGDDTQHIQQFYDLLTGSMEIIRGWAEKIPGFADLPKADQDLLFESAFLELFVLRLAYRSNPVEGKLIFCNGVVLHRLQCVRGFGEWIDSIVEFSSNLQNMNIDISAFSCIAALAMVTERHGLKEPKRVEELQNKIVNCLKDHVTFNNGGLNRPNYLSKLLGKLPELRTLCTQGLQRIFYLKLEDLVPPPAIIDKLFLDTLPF
Chain of Transcriptional activator Myb (Homo sapiens) (P10242 whole entry, looked up): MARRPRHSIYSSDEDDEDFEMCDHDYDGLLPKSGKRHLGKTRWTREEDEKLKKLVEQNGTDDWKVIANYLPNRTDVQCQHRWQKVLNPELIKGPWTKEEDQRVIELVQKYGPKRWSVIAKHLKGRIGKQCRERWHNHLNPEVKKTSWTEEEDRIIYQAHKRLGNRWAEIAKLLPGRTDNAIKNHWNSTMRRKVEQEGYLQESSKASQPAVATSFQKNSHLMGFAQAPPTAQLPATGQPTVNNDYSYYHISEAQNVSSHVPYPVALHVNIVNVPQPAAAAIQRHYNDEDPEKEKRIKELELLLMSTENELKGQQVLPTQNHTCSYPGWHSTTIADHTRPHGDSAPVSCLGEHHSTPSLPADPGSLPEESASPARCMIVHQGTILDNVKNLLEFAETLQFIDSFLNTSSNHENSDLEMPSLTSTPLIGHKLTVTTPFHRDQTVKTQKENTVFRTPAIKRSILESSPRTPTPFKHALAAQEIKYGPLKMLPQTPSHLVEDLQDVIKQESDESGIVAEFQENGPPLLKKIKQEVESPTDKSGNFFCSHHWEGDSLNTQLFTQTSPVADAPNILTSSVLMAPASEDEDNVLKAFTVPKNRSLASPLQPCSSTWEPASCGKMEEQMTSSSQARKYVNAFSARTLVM
Chain of Oxysterols receptor LXR-beta (Homo sapiens) (P55055 whole entry, looked up, the tested form may be a part): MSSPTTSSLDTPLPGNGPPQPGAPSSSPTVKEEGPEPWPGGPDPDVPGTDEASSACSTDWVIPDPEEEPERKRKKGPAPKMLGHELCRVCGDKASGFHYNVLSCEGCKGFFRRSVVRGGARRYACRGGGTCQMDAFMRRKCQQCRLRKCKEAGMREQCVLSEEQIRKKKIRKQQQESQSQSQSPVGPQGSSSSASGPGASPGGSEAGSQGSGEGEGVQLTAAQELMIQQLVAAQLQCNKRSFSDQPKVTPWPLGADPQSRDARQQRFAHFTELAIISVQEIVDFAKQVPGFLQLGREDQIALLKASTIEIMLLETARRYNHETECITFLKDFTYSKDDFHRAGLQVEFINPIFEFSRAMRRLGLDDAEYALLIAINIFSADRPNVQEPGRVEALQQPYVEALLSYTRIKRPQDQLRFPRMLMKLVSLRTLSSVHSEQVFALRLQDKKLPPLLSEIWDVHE
Chain of Oxysterols receptor LXR-alpha (Homo sapiens) (Q13133 whole entry, looked up): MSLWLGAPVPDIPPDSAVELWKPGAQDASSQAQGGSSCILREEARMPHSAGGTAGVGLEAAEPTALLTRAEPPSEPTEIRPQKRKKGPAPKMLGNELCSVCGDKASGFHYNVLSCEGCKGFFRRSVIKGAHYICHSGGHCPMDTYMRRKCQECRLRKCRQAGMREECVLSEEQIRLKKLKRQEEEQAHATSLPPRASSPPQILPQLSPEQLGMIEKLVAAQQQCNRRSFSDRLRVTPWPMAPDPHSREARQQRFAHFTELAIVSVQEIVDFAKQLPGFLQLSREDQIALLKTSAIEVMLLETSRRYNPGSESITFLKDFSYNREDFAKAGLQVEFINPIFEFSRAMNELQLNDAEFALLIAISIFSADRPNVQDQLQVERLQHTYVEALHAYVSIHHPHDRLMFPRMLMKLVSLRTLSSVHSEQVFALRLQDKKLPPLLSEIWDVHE
Chain of Nuclear respiratory factor 1 (Homo sapiens) (Q16656 whole entry, looked up): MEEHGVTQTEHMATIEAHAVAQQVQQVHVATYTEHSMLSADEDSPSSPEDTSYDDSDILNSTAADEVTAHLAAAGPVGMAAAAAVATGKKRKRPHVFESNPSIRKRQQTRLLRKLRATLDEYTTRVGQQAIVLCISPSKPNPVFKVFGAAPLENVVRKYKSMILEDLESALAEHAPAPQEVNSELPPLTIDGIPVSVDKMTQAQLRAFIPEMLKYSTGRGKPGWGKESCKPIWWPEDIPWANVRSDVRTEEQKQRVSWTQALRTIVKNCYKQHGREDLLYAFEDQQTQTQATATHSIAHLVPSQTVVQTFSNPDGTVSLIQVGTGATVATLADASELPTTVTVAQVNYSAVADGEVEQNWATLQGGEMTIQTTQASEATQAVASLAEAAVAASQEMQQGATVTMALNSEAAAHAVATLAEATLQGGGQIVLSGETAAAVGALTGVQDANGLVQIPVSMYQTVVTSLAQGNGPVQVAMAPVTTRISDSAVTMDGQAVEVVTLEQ
Chain of Myc proto-oncogene protein (Homo sapiens) (P01106 whole entry, looked up): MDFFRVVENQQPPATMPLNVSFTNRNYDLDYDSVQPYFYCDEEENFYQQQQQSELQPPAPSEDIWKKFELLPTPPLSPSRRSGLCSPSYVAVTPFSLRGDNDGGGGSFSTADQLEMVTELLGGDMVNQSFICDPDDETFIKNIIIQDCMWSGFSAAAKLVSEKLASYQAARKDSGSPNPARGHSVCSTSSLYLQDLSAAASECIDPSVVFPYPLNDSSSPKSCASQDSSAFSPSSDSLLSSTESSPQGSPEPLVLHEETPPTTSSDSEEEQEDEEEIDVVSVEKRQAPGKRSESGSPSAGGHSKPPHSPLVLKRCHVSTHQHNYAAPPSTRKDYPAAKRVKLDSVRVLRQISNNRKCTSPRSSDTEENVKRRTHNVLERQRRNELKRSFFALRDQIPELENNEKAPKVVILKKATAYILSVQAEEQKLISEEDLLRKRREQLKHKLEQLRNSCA

SMILES	outcome [1]	outcome [2]	outcome [3]	outcome [4]	outcome [5]	outcome [6]	outcome [7]	outcome [8]	AC50 [9]	outcome [10]	outcome [11]	AC50 [10]	outcome [12]	outcome [13]	outcome [9]	outcome [14]	AC50 [8]	outcome [15]	outcome [16]	outcome [17]
OCC=Cc1ccccc1	inactive	inactive	inactive	inactive	inactive	inactive	inactive	inactive	65.9 µM (active)	inactive										
CCCCCCOc1ccc(O)cc1	inactive	inactive		inactive	inactive	inactive	inactive	inactive	18.7 µM (active)		inactive	33.4 µM (active)	inactive							
CCCCCCCCCCCCCC(=O)OCC	inactive	inactive	inactive	inactive	inactive	inactive	inactive			inactive	inactive		inactive	inactive	inactive					
CC1=CC[C@@H](C(C)(C)O)CC1	inactive	inactive		inactive	inactive	inactive	inactive	inactive	40.6 µM (active)	inactive			inactive			inactive				
CC(=O)Nc1cc(S(=O)(=O)O)cc2cc(S(=O)(=O)O)c(N=Nc3ccccc3)c(O)c12	inactive	inactive			inactive	inactive	inactive	inactive		inactive	inactive		inactive	inactive	inactive					
C=CC(=O)OCCCCCC	inactive	inactive	inactive	inactive	inactive	inactive	inactive			inactive	inactive		inactive		inactive					
CC(C)(C)C1CCC(O)CC1 (stereo unspecified)	inactive	inactive		inactive	inactive	inactive	inactive	inactive		inactive			inactive	inactive	inactive					
O=c1cc(-c2ccc(O)cc2)oc2cc(O)cc(O)c12	inactive	inactive	inactive	inactive	inactive	inactive	inactive					26.5 µM (active)	inactive	inactive	inactive	inactive				
[O-]/[N+](=N\O)c1ccccc1	inactive			inactive	inactive	inactive	inactive		17.3 µM (active)	inactive	inactive		inactive	inactive						
OC[C@@H](O)[C@H](O)[C@@H](O)[C@@H](O)CO	inactive			inactive	inactive	inactive	inactive	inactive		inactive	inactive		inactive		inactive	inactive				
CCCC1CCOC(C)S1 (stereo unspecified)	inactive			inactive	inactive	inactive	inactive	inactive		inactive	inactive				inactive					
CCCCCC#CC(=O)OC	inactive			inactive	inactive	inactive	inactive		23.9 µM (active)	inactive	inactive		inactive				23.1 µM (active)			
Nc1cc([N+](=O)[O-])ccc1C(=O)O	inactive	inactive	inactive		inactive	inactive	inactive		51.8 µM (active)	inactive			inactive			inactive				
C=C(C)CCCC(C)CCO (stereo unspecified)	inactive	inactive	inactive	inactive	inactive	inactive	inactive	inactive	59.7 µM (active)	inactive	inactive		inactive	inactive						
COC(=O)c1ccc(C(=O)OC)cc1	inactive			inactive	inactive	inactive	inactive	inactive		inactive	inactive		inactive	inactive	inactive	inactive		inactive	inactive	inactive
O=C(O)c1cccc(Cl)n1	inactive			inactive	inactive	inactive	inactive	inactive		inactive	inactive		inactive		inactive					
C=C(C)C(=O)OCCC[Si](OC)(OC)OC	inactive	inactive		inactive	inactive	inactive	inactive	inactive		inactive	inactive		inactive		inactive	inactive				
CC(C)N1C(=O)c2ccccc2C1=O	inactive			inactive	inactive	inactive	inactive	inactive		inactive	inactive		inactive	inactive	inactive					
CC(C)=CC(=O)O	inactive		inactive		inactive	inactive	inactive	inactive		inactive	inactive		inactive	inactive	inactive	inactive				
FC(F)(F)c1ccc(Cl)c(Cl)c1	inactive			inactive	inactive	inactive	inactive	inactive		inactive			inactive		inactive	inactive				
CC(C)=CCCC(C)=CC(=O)O	inactive	inactive		inactive	inactive	inactive	inactive	inactive		inactive			inactive	inactive	inactive					
COc1ccccc1NC(=O)CC(C)=O	inactive	inactive	inactive	inactive	inactive	inactive	inactive	inactive		inactive	inactive		inactive		inactive	inactive		inactive	inactive	inactive
CCC(C)C1CCCCC1=O (stereo unspecified)	inactive		inactive	inactive	inactive	inactive	inactive	inactive		inactive	inactive		inactive	inactive	inactive					
